Compound activity: PubChem BioAssay, several laboratories
CSC inhib = cancer stem cell viability inhibitors, primary screen, luminescence. cancer stem cell-like cells viability. inhibition, % at 7.5 µM. 1.1% of 300,000 active. AID 2717, 2010; in the data active = inhibition above about 75%; tested in HMLE shEcad cells
Beta cell apopt = inhibitors of cytokine-induced beta cell apoptosis, primary screen, luminescence; INS-1E cytokine-induced death, ATP luminescence, 48 h; percent of positive-control rescue, neutral wells zero; protection from apoptosis, % (test concentration not listed); 0.8% of 300,000 active;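 active = Every replicate reaches about 75%, or at least half do and their mean reaches it too, limit read from the data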;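 also: higher means more ATP so stronger rescue from cytokine killing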
Mdm2 MdmX PPI = inhibitors of human Mdm2-MdmX association, primary screen, cell-based, luminescence, split luciferase, SaOS-2, uHTS; Protein Mdm4 (Homo sapiens) + E3 ubiquitin-protein ligase Mdm2 (Homo sapiens), …; SaOS-2 split-luciferase Mdm2/MdmX complementation; 3% of 330,000 active; inhibition, % at 8 µM; AID 485346, 2010;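 active = inhibition of at least 50% at 8 µM in the primary screen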
Target sequence (O15151 whole entry, looked up): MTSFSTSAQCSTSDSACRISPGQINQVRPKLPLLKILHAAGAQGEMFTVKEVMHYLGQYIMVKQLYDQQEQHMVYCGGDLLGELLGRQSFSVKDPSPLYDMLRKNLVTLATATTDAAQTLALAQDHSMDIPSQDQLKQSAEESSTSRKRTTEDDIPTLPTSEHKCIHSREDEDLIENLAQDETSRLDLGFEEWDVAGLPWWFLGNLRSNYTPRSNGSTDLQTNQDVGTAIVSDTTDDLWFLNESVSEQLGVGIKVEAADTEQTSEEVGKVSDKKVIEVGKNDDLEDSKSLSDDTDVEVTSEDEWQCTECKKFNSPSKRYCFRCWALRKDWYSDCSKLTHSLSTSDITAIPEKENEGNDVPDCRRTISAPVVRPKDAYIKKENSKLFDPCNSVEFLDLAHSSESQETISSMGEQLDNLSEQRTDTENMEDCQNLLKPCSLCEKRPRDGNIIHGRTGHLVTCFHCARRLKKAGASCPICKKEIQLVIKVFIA
Target sequence (Q00987 whole entry, looked up): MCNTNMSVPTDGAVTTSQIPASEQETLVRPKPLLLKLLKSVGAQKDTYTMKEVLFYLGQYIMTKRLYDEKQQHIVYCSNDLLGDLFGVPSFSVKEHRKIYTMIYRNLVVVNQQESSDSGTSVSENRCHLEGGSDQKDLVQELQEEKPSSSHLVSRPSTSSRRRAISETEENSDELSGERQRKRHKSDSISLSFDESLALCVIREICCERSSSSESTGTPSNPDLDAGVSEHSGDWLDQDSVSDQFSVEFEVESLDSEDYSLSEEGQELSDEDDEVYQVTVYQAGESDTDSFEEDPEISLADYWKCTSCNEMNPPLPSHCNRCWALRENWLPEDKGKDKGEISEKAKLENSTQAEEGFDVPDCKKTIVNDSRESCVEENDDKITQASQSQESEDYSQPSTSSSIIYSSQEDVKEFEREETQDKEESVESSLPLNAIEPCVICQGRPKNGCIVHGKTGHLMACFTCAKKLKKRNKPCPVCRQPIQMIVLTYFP
A1 inh = caspase 3/7 activation in MEF A1-2A-BIM cells, primary screen, A1 inhibitor project, cell-based, luminescence, HTS. Caspase-Glo 3/7 luminescence, 3 h; percent of clofoctol response, vehicle zero. 0.066% of 330,000 active. AID 2462, 2010. caspase activation, % (concentration not given with the values);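 active = over half of replicate activation scores above 10%, or exactly half above 10 with the replicate mean above 10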
aSyn 5UTR inh = MLPCN primary screen, SNCA 5' untranslated region. alpha-synuclein 5'UTR reporter, inhibitor activity. inhibition, % (tested at 7.5 µM). 0.82% of 300,000 active; in the data active = inhibition above about 60%;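 also: H4 neuroglioblastoma cells stably carrying SNCA 5'UTR luciferase fusion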
Mdm2-MdmX conf = Mdm2-MdmX complex disruptors, retested hits, confirmation, luminescence, single concentration | shares compounds with Mdm2 MdmX PPI | Mdm2-MdmX binding, luminescent assay | inhibition, % at 8 µM | 55% of 10,000 active | AID 489028, 2010; in the data active = inhibition above about 40%
Full FLuc ctr = full-length luciferase signal inhibition, confirmation, counter-screen for Mdm2/MdmX interaction inhibitor project, cell-based, single concentration, SaOS-2; shares compounds with Mdm2 MdmX PPI; SaOS-2 full-length luciferase counterscreen, luminescence; 77% of 6,200 active; inhibition, % at 8 µM;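 active = mean inhibition at 8 µM reaching about 37%, which flags the compound as non-specific, limit read from the data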;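 also: p53-null SaOS-2 cells with luciferase driven by a doxycycline-inducible promoter; compound on cells about two nights before reading with doxycycline added after day one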
Of the large screens only hits and unclear results are named; the others gave an inactive call (follow-up assays come after a bar, where shown). This is a sample that favours compounds with a hit; in the whole collection about 4.1% have one here.

COc1ccc(-c2csc(N3CCN(c4cc(C)nc5ccccc45)CC3)n2)cc1OC	CSC inhib 95, Mdm2 MdmX PPI 96 | Mdm2-MdmX conf 58 | Full FLuc ctr 74
COc1ccc2sc(N(CCCN(C)C)C(=O)c3ccc(S(=O)(=O)N4CCc5ccccc5C4)cc3)nc2c1	CSC inhib 91, Mdm2 MdmX PPI 100, A1 inh 28 (no result: Beta cell apopt) | Mdm2-MdmX conf 99 | Full FLuc ctr 55
CCOc1cccc(C2/C(=C(/O)c3ccc4c(c3)CC(C)O4)C(=O)C(=O)N2CCCn2ccnc2)c1 (stereo not drawn)	none
O=C(CCn1cnnn1)N1CCCC(Nc2ccc(F)c(F)c2)C1 (stereo not drawn)	none
C=CCOc1ccc(-c2nc3c(c(=O)[nH]c(=O)n3CCCC)n2C)cc1Br	Mdm2 MdmX PPI 70.4 | Mdm2-MdmX conf inactive
O=C(Oc1c(-c2ccccc2)c(=O)n2c3c(cccc13)CC2)c1ccc(F)cc1	Mdm2 MdmX PPI 54 | Mdm2-MdmX conf inactive
Cc1cccc(NC(=O)Nc2ccc(C#N)cc2)n1	Mdm2 MdmX PPI 78 | Mdm2-MdmX conf 67 | Full FLuc ctr 78
CN(Cc1ccccc1OCCO)CC1CCCN(CCc2ccc(Cl)cc2)C1 (stereo not drawn)	none
N#Cc1c(N)n(Cc2ccccc2)c(=O)c2cc([N+](=O)[O-])ccc12	Mdm2 MdmX PPI 54 | Mdm2-MdmX conf inactive
COCCn1c(C)nnc1SCC(=O)NNC(=O)c1ccc(Cl)cc1	none
O=c1cc(N2CCCCC2)c(-c2ccccc2)nn1Cc1c(Cl)cccc1Cl	CSC inhib 104, Mdm2 MdmX PPI 56 | Mdm2-MdmX conf inactive
OCCC1CN(Cc2cc(F)ccc2-n2cccn2)CCN1Cc1ccc(F)cc1 (stereo not drawn)	none
CN1CCN(Cc2nc3ccccc3c(=O)n2Cc2nc(-c3cccc([N+](=O)[O-])c3)cs2)CC1	none (no result: CSC inhib, Beta cell apopt, A1 inh, aSyn 5UTR inh)
Cc1cccc(N2CCN(S(=O)(=O)c3cc(-c4cc(C)no4)ccc3C)CC2C)c1 (stereo not drawn)	Mdm2 MdmX PPI 50.4 | Mdm2-MdmX conf 53.8 | Full FLuc ctr 37.9
CS(=O)(=O)c1ccc2nc(NC(=O)c3ccccc3Cl)sc2c1	none
O=C(NC1CCCCC1)C(c1cccnc1)N(C(=O)CCl)c1ccccc1Cl (stereo not drawn)	Mdm2 MdmX PPI 95 | Mdm2-MdmX conf 99 | Full FLuc ctr 59
Cc1cc(C)cc(OCC(O)CN2CCC(CN3C(=O)c4cccc5cccc(c45)C3=O)CC2)c1 (stereo not drawn)	Beta cell apopt 78.3, Mdm2 MdmX PPI 69.2 | Mdm2-MdmX conf inactive | Full FLuc ctr 73.7
COCCCN1CC(=O)N2C(c3ccccc3)c3[nH]c4ccccc4c3C[C@H]2C1=O (stereo partly drawn)	none
CN1CC(=O)N2C(c3ccc(Cl)cc3)c3[nH]c4ccccc4c3C[C@H]2C1=O (stereo partly drawn)	Mdm2 MdmX PPI 51.8 | Mdm2-MdmX conf inactive
C[C@@H]1CC=C[C@H]2[C@H]1C(=O)N(Cc1ccccc1)[C@H]2c1ccc2ccccc2c1Br	Mdm2 MdmX PPI 84 (no result: CSC inhib, Beta cell apopt, A1 inh) | Mdm2-MdmX conf inactive
Cc1c(NC(=O)Nc2ccc(F)cc2F)c(=O)n(-c2ccccc2)n1C	none
O=C(CNc1cccc2ccccc12)N/N=C/c1ccc[nH]1	none
CN(C(=O)CSc1nc2ccccc2c(=O)n1-c1ccc(F)cc1F)C1CCS(=O)(=O)C1 (stereo not drawn)	none (no result: aSyn 5UTR inh)
NC1=NC(c2ccccc2C(F)(F)F)N(c2ccc(F)c(Cl)c2)C(N)=N1 (stereo not drawn)	none
CSc1c(CN2CCN(C)CC2)c2ccccc2n1C	none
COc1cccc(NC(=S)N2CCN(C(c3ccccc3)c3ccccc3)CC2)c1	Mdm2 MdmX PPI 78.5 | Mdm2-MdmX conf 41.6 | Full FLuc ctr 68.2
COc1ccc(OC)c(NS(=O)(=O)c2cc3c4c(c2)CCN4C(=O)CC3)c1	none (no result: CSC inhib, Beta cell apopt, A1 inh)
COC(=O)C1=C(C)N(Cc2ccccc2)C(=NCc2cccc(C(F)(F)F)c2)N[C@H]1c1cccc(F)c1	CSC inhib 111, Beta cell apopt 111, Mdm2 MdmX PPI 95, aSyn 5UTR inh inconclusive | Mdm2-MdmX conf 73 | Full FLuc ctr 40
FC(F)Sc1ccc(NC(=S)NC(c2ccccc2)c2ccccc2)cc1	Mdm2 MdmX PPI 100 | Mdm2-MdmX conf 74 | Full FLuc ctr 38
NS(=O)(=O)c1cccc(NC(=O)c2cccc(-c3ccc(O)cc3)c2)c1	Mdm2 MdmX PPI 64.5 | Mdm2-MdmX conf inactive
COc1cc2cc(C(=O)Nc3ccc4c(c3)OCCO4)[nH]c2cc1OC	Mdm2 MdmX PPI 65 | Mdm2-MdmX conf 48 | Full FLuc ctr 71
CC(=O)c1ccc(-c2ccc([C@H]3[C@@H]4C=CCC[C@@]4(C)C(=O)N3Cc3ccccc3)c(F)c2)cc1	CSC inhib 121, Mdm2 MdmX PPI 54 | Mdm2-MdmX conf inactive
CC[C@@H](C(=O)[C@@H](C)[C@@H](O)[C@H](C)CCc1ccc(C)c(O)c1C(=O)O)[C@H]1O[C@](CC)([C@H]2CC[C@](O)(CC)[C@H](C)O2)C[C@@H]1C	CSC inhib 117, Beta cell apopt 97, Mdm2 MdmX PPI 100, aSyn 5UTR inh 100 | Mdm2-MdmX conf 71 | Full FLuc ctr inactive
CCN(CC)CCN1C(=O)c2cccc3cc(N)cc(c23)C1=O	none
COc1ccc(O)c(/C=N/NC(=O)CCC(=O)Nc2ccc(F)cc2)c1	none
O=S1(=O)N=C(c2ccccc2)C=C(c2ccccc2)N1	none (no result: CSC inhib, Beta cell apopt, A1 inh, aSyn 5UTR inh)
COc1ccc(N(CC(=O)Nc2ccccc2OC)S(=O)(=O)c2ccc(NC(C)=O)cc2)cc1	Mdm2 MdmX PPI 53 | Mdm2-MdmX conf 63 | Full FLuc ctr 55
CCOC(=O)c1sc(NC(=S)NC(=O)c2ccccc2)c(C(=O)OCC)c1C	Mdm2 MdmX PPI 85 | Mdm2-MdmX conf inactive
O=C(NCCN1CCN(S(=O)(=O)c2ccc([N+](=O)[O-])cc2)CC1)C(=O)Nc1ccccc1	Mdm2 MdmX PPI 71 | Mdm2-MdmX conf inactive
CC(=O)c1cccc(CN2CCC(C(=O)Nc3ccc(-c4cccc(C)c4)cc3)CC2)c1	Mdm2 MdmX PPI 52 (no result: Beta cell apopt) | Mdm2-MdmX conf inactive
Cc1nc2c(-c3ccc(F)cc3)cnn2c(N)c1-c1ccccc1	Mdm2 MdmX PPI 91 | Mdm2-MdmX conf 87 | Full FLuc ctr 110
Cn1c(CNC(=O)c2ccco2)nnc1SCC(=O)Nc1ccccc1Cl	none
CC1=NN(c2cccc(C(=O)O)c2)C(=O)/C1=C\C=C/c1ccccc1	Mdm2 MdmX PPI 65 (no result: CSC inhib, Beta cell apopt, A1 inh) | Mdm2-MdmX conf inactive
CNC(=O)N(O)C1N(/N=C/c2cc(Br)ccc2O)C(=S)SC1(C)C (stereo not drawn)	none
O=C(O)c1ccccc1Nc1ccc([N+](=O)[O-])c2nonc12	none
c1ccc([C@H]2CNCCN2CCc2cccc3ccccc23)cc1	Mdm2 MdmX PPI 57 (no result: aSyn 5UTR inh) | Mdm2-MdmX conf inactive
Cc1ccc(NC(=O)CSCC(=O)Nc2cc(Cl)ccc2N2CCOCC2)cc1	A1 inh inconclusive
